# In the library only some 8% were active in any assay of this set; here they are far more common.
# Lassa entry: Lassa virus entry inhibition; Potency, µM (top dose mostly 49.2 µM), for inactives: top-dose activity change, negative = inhibition, actives largely listed as inhibitors; 18,000 compounds, 4.1% hits; Lassa virus pseudotyped entry inhibition, cell-based qHTS
# Marburg entry: blocks Marburg virus binding or cell entry; Potency, µM (top dose mostly 49.2 µM), for inactives: at the highest dose activity change, negative = inhibition, hits mostly inhibitors; Marburg virus pseudotype entry/binding inhibition, cell-based; 18,000 compounds, 6.5% hits
# * hit, by the source's call; ? = inconclusive; / = no result given; ! = not confirmed by another sample; [ ] = remark or other dose. Calls follow the shape of the full dose curve; tested in HEK293 cells. % is scaled to controls: 0 for no effect and ±100 for the full control effect; potency is read from the fitted curve at half-maximal effect.
SMILES,Lassa entry,Marburg entry
CC(C(O)c1ccccc1)N(C)CCOC(c1ccccc1)c1ccccc1 (stereo not given),14µM*,8.9µM*
C#C[C@]1(O)CC[C@H]2[C@@H]3CCC4=CCCC[C@@H]4[C@H]3C(=C)C[C@@]21CC,-26%,-12%
CCCCCCCCCCCC[n+]1ccc2ccccc2c1,8.9µM*,11µM*
N#CC(C#N)=NNc1ccc(OC(F)(F)F)cc1,1.3µM*,3.2µM*
CCC(=O)OC1(c2ccccc2)CCN(C)CC1,-6%[107 µM],-15%[107 µM]
OCCCNc1nccc(-c2c(-c3ccc(F)cc3)nn3cc(C(F)(F)F)ccc23)n1,-39%,?
Cc1ccccc1CN1CCSCCS1(=O)=O,-7%,?
CC(CN(C)C)CN1c2ccccc2Sc2ccccc21 (stereo not given),?,11µM*
C[C@@H]1CC[C@H]2C(=O)N(Cc3ccc(Cl)cc3)C[C@H](O)CN2[C@@H]1c1ccc(Br)cc1,-8%[8.59 µM],29%[8.59 µM]
CC(NCCc1ccc(O)cc1)C(O)c1ccc(O)cc1 (stereo not given),-23%,7%
CC(=O)OC1CC(OC2C(O)CC(OC3C(O)CC(OC4CCC5(C)C(CCC6C5CC(O)C5(C)C(C7=CC(=O)OC7)CCC65O)C4)OC3C)OC2C)OC(C)C1OC1OC(CO)C(O)C(O)C1O (stereo not given),0.32µM*,0.28µM*
Cn1cnc2c(F)c(Nc3ccc(Br)cc3Cl)c(C(=O)NOCCO)cc21,9%,8%
CC/C=C\C/C=C\C/C=C\C/C=C\C/C=C\C/C=C\CCC(=O)O,4%,16%
COC(=O)C1=C2C=C(C)CC(C)N2C(=O)NC1c1ccccc1 (stereo not given),18%[8.59 µM],30%[8.59 µM]
O=C1[C@H]2[C@@H]3[C@@H](O)[C@H](O)CC(=NOCc4ccccc4)[C@H]3CC[C@H]2C(=O)N1C1CCCCC1,1%[8.59 µM],-25%[8.59 µM]
C[C@@H]([C@H](O)c1ccc(O)cc1)N1CCC(Cc2ccccc2)CC1,-8%,?
CCC[C@H]1CN(Cc2cccnc2)C(=O)[C@H]1CC(=O)Nc1ccc(Br)cc1,12%,28%
N#Cc1cccc(OCc2cn(CC(=O)c3ccc(O)cc3)nn2)c1,-15%,1%
COc1ccc(/C=C/C(=O)c2ccc(O)cc2O)cc1,11%,4%
CC(C)=CCCC(C)=CCN1C(=O)[C@@]2(CC(C)=CC[C@@H](C)O2)c2c(Br)cccc21,-19%[8.59 µM],0%[8.59 µM]
CN1CCN(CCCN2c3ccccc3Sc3ccccc32)CC1,?,14µM*
CCC=CC[C@@]1(C(=O)OC)C=C[C@@H](C)[C@H](c2ccccc2Br)N1C(=O)C(F)(F)F,5%[8.59 µM],-1%[8.59 µM]
COC(=O)[C@@]1(C=C2c3ccccc3[C@@H](OC)[C@@H]2C)[C@@H]2Oc3ccccc3[C@@H]21,/,0%[8.59 µM]
CC12CCC3c4ccc(O)cc4CCC3C1CCC2O (stereo not given),?,4%
CC(C)(C)CC(C)(C)c1ccc(O)cc1,?,45µM*!
SMILES,Lassa entry,Marburg entry
C[C@@H]1CC[C@H]2C(=O)N(Cc3cccc([N+](=O)[O-])c3)C[C@@H](O)CN2[C@@H]1c1ccc(Br)cc1,-10%[8.59 µM],-13%[8.59 µM]
O=C(c1ccc(OCCN2CCCCC2)cc1)c1c(-c2ccc(O)cc2)sc2cc(O)ccc12,32µM*!,14µM*
C#CCN1C(=O)[C@@]2(CC(C)=CC[C@@H](C)O2)c2ccccc21,-24%[8.59 µM],16%[8.59 µM]
Cn1cc(C(=O)OCC2CCN(CCNS(C)(=O)=O)CC2)c2ccccc21,2%,?
CO[C@@H]1[C@@H](OC)[C@H](C)[C@@](O)(CC(=O)O)O[C@H]1[C@H](C)[C@H]1O[C@@]2(CC[C@@](C)([C@H]3CC[C@@](C)([C@@H]4O[C@@H]([C@H]5O[C@](C)(O)[C@H](C)C[C@@H]5C)C[C@@H]4OC4C[C@H](OC)[C@@H](OC)[C@H](C)O4)O3)O2)C[C@H](O)[C@H]1C (stereo not given in full),1µM*,?
CC1(C)CN(Cc2ccccc2)C(=O)[C@@H]1CC(=O)Nc1ccc(Br)cc1,-10%,-28%
Cc1cc(-c2ccnc(-n3ncc(C(=O)NCC4COCCO4)c3C)n2)c(C)s1 (stereo not given),-8%,?
CN(Cc1cnc2ccccn12)C1CCN(c2cccc(NC(=O)c3cccnc3)c2)CC1,-7%,-14%
CC(=O)Oc1cc(-c2coc3cc(OC(C)=O)c(OC(C)=O)c(OC(C)=O)c3c2=O)cc(OC(C)=O)c1OC(C)=O,-5%,14µM*
C=C1CC[C@H](O)C/C1=C/C=C1\CCC[C@]2(C)[C@@H]([C@H](C)CCCC(C)C)CC[C@@H]12,?,-13%
CN[C@@H]1C[C@@]2(C)O[C@@H]([C@@H]1OC)n1c3ccccc3c3c4c(c5c6ccccc6n2c5c31)C(=O)NC4,1µM*,?
Nc1ccc(/C=C/c2ccc(N)cc2S(=O)(=O)O)c(S(=O)(=O)O)c1,-5%,25µM*
CO[C@@H]1[C@@H](O[C@@H]2O[C@H](C)[C@@H](O[C@H]3C[C@@](C)(O)[C@@H](OC(=O)CC(C)C)[C@H](C)O3)[C@H](N(C)C)[C@H]2O)[C@@H](CC=O)C[C@@H](C)C(=O)/C=C/C2OC2C[C@@H](C)OC(=O)C[C@H]1OC(C)=O (stereo not given in full),?,13µM*
COc1c(O)cc2c(=O)oc3c(OC)c(O)cc4c(=O)oc1c2c34,-1%,-12%
CC#CCN1C(=O)NC(c2ccccc2)C(C#N)=C1C (stereo not given),-18%[8.59 µM],23%[8.59 µM]
COC(=O)C1=C(C(=O)OC)[C@@H]2N(C)c3ccccc3[C@@]23C[C@@H](CO)N(C(=O)NC2CCCCC2)C3=N1,-3%[8.59 µM],-2%[8.59 µM]
Nc1nc(=S)c2[nH]cnc2[nH]1,2.8µM*,3.2µM*
CC[C@H](C)[C@H]1O[C@]2(CC[C@@H]1C)C[C@@H]1C[C@@H](C/C=C(\C)[C@@H](O[C@H]3C[C@H](OC)[C@@H](O[C@H]4C[C@H](OC)[C@@H](O)[C@H](C)O4)[C@H](C)O3)[C@@H](C)/C=C/C=C3\CO[C@@H]4[C@H](O)C(C)=C[C@@H](C(=O)O1)[C@]34O)O2,14µM*,?
C[C@@H]1CC[C@H]2C(=O)N(Cc3cccc([N+](=O)[O-])c3)C[C@H](O)CN2[C@@H]1c1cccc(Br)c1,/,-10%[8.59 µM]
O=C1C=CC2=C3c4cc(O)c(O)cc4CC3(O)COC2=C1O (stereo not given),-16%,3.2µM*
C[C@@H]1CC([C@H](O)CC2CC(=O)NC(=O)C2)C(=O)[C@@H](C)C1 (stereo not given in full),1µM*,?
COCC=CC1=CC2=CC(=O)C(C)(OC(=O)c3cnc4ccccc4n3)C(=O)C2=CN1Cc1ccccc1 (stereo not given),4%[8.59 µM],19%[8.59 µM]
COc1ccc(-c2nc3cc(C)ccc3cc2CN(C(=O)c2ccco2)C2CC2)cc1OC,-24%,-7%
CCCCCCCCCC[n+]1cccc([C@@H]2CCCN2C)c1,?,6.3µM*
O=C(C=Cc1ccccc1)Nc1cccc(C(=O)NCCc2ccccc2)c1,-13%,8%
SMILES,Lassa entry,Marburg entry
c1ccc2c(c1)CCCc1cc(NCCN3CCOCC3)nnc1-2,24%[17.8 µM],5%[17.8 µM]
N#Cc1c(NC(=O)CN2CCOCC2)sc2c1CCCC2,27%,0%
Cc1cc2c(c(=O)n1Cc1ccccc1)[C@H]1O[C@](CCCCN3C(=O)c4ccccc4C3=O)(Cc3ccccc31)O2,3%[8.59 µM],15%[8.59 µM]
CCN1C(N(C)CCc2c[nH]c3ccccc23)=NC(c2cccc(C(F)(F)F)c2)C(C(=O)OC)=C1C (stereo not given),-23%[8.59 µM],?
c1ccc(Cc2nc3ccc(Nc4ncnc5ccccc45)cc3[nH]2)cc1,149%,123%
COc1ccc(/C=C/C(=O)CC(=O)/C=C/c2cccc(O)c2OC)cc1O,10µM*,8.9µM*
O=C(/C=C\c1ccc(O)c(O)c1)O[C@@H](Cc1ccc(O)c(O)c1)C(=O)O,-16%,?
NS(=O)(=O)c1cccc(N=Cc2c(O)[nH]c3ccccc23)c1,-12%,?
